Experiment [1] relates to Plasmodium falciparum Sir2 (PF13_0152, Sir2A). Description: Plasmodium falciparum Sir2A binding compounds – biochemical, small-molecule microarray, 635 nm fluorescence, primary screen (AID 1098).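 Note: score merges spot fluorescence intensity with its signal-to-noise ratio.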 To be noted: fluorescence 635 nm, higher = more signal.
Experiment [2] is described as follows: probe aDKK1 binding to arrayed compounds – biochemical, biotinylated probe, 635/667 nm fluorescence, primary screen (AID 1099).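 Note: score merges 667nm spot fluorescence with signal to noise across triplicate slides.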 To be noted: small-molecule microarray, higher = more signal.
Experiment [3] is described as follows: probe aCHRDL2 binding to arrayed compounds – biochemical, biotinylated probe, 635/667 nm fluorescence, primary screen (AID 1100). Conditions: small-molecule microarray, higher = more signal.
Experiment [4] in a line: change in splice reporter luminescence, either direction, cell-based, HEK293, spliceosome inhibition project, primary screen (AID 1101).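 Note: HEK293 cells carrying a splicing-competent luciferase reporter gene; test concentration not given here.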 To be noted: HEK293 splicing luciferase reporter, 24 h, higher = more signal, called active from +8 up or from −8 down. (In general: A reporter such as luciferase makes a cellular process visible.)
Experiment [5] deals with Fibroblast growth factor 10 (Homo sapiens) (UniProt O15520). Description: compounds binding fibroblast growth factor 10 – biochemical, small-molecule microarray, 635 nm fluorescence, primary screen (AID 1102). Conditions: FGF10 binding, fluorescence 635 nm, higher = more signal.
The subject of experiment [6] is glycogen synthase kinase-3 (GSK3A per assay name; protocol says GSK3B). Description: compounds binding glycogen synthase kinase-3 – biochemical, small-molecule microarray, 635 nm fluorescence, GSK3A, primary screen (AID 1103). Note: the record names both GSK3A and GSK3B. To be noted: fluorescence 635 nm, higher = more signal.
In experiment [7] the target is Epidermal growth factor receptor (Homo sapiens) (UniProt P00533). Description: compounds binding epidermal growth factor receptor – biochemical, small-molecule microarray, 635 nm fluorescence, primary screen (AID 1104).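 Note: score merges 667 nm emission intensity with spot signal to noise over triplicate slides.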 To be noted: EGFR binding, higher = more signal.
In experiment [8] the target is Follistatin-related protein 3 (Homo sapiens) (UniProt O95633). Description: compounds binding follistatin-related protein 3 – biochemical, small-molecule microarray, 635 nm fluorescence, primary screen (AID 1105).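 Note: score merges emission near 667 nm and signal to noise per printed spot across three slides.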 Conditions: FSTL3 binding, higher = more signal.
Experiment [9] addresses Dickkopf-related protein 1 (Homo sapiens) (UniProt O94907). Description: small molecules binding DKK1 protein – biochemical, small-molecule microarray, 635 nm fluorescence scan, primary screen (AID 1106).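 Note: score merges emission near 667 nm with signal to noise over three replicate slides.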 To be noted: higher = more signal.
Experiment [10] concerns Inhibin beta A chain (activin A). Description: small molecules binding activin A – biochemical, small-molecule microarray, 635 nm fluorescence scan, primary screen (AID 1107).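 Note: mouse activin A protein probed at 4.33 µg/mL on printed slides; score merges bound-protein fluorescence near 667 nm with spot signal-to-noise.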 To be noted: INHBA, higher = more signal.
The subject of experiment [11] is Human papillomavirus type 1a protein E7 (residues 44-93). As to the kind of experiment: small molecules binding HPV E7 44-93 – biochemical, small-molecule microarray, residues 44-93, 635 nm fluorescence, primary screen (AID 1108).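 Note: E7 fragment applied at 1 µg/mL in TBST for 1 h at 4 C; score combines spot fluorescence with its signal to noise ratio.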 Conditions: fluorescence 635 nm, higher = more signal.
Experiment [12] is described as follows: hepatitis C replication reporter changes, two-sided – Huh7 cells, luciferase reporter, HCV replication inhibitor project, primary screen (AID 1109).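 Note: huh7 hepatoma cells harbouring a luciferase neomycin HCV replicon reporter; luciferase luminescence as measure of HCV replicon replication; test concentration not given here.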 Conditions: Huh7 HCV replicon luciferase reporter, 48 h; higher = more signal.
In experiment [13] the target is Left-right determination factor 2 (Homo sapiens) (UniProt O00292). As to the kind of experiment: small molecules binding LEFTY2 protein – biochemical, small-molecule microarray, 635 nm fluorescence scan, primary screen (AID 1110). To be noted: higher = more signal.
For experiment [14], the target named is Calmodulin-1 (Homo sapiens) (UniProt P0DP23). Description: small molecules binding calmodulin-1 with EGTA – biochemical, small-molecule microarray, Cy5-labelled CALM1, profiling panel (AID 1111).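 Note: labelled calmodulin applied in Tris saline Tween buffer holding calcium plus EGTA and DTT.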 Conditions: Cy5-CALM1 binding fluorescence, higher = more signal.
The target is the same in experiment [15]. As to the kind of experiment: small molecules binding Ca-loaded calmodulin-1 – biochemical, small-molecule microarray, Cy5-labelled CALM1, plus calcium, artefact control for SMM control-protein annotation, profiling panel (AID 1112).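 Note: score merges spot fluorescence with signal to noise from triplicate slides.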 Conditions: Cy5-CALM1 binding fluorescence, higher = more signal.
Experiment [16] in a line: probe aWnt5a binding to arrayed compounds – biochemical, biotinylated probe, 635/667 nm fluorescence, primary screen (AID 1113).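 Note: score merges 667 nm fluorescence intensity with signal-to-noise per printed feature.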 To be noted: small-molecule microarray, higher = more signal.
The nature of experiment [17]: probe aShh binding to arrayed compounds – biochemical, biotinylated probe, 635/667 nm fluorescence, primary screen (AID 1114).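 Note: probe is biotin-labelled aShh protein from a stem cell growth factor screen; measures binding of labelled protein to compounds printed on the slide; score merges feature fluorescence at 667 nm with signal-to-noise.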 To be noted: small-molecule microarray, higher = more signal.
Experiment [18] can be described thus: probe aNog binding to arrayed compounds – biochemical, biotinylated probe, 635/667 nm fluorescence, primary screen (AID 1115).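 Note: probe is biotinylated aNog protein used at 0.15 µg/mL for 1 h at 4 C; z-score combines 667 nm fluorescence of each spot with its signal to noise.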 To be noted: small-molecule microarray, higher = more signal.
For experiment [19], the target named is Torsin-1A-interacting protein 1 (Homo sapiens) (UniProt Q5JTV8). Description: compound microarray binding of lysate hLAP1 – cell lysate, small-molecule microarray, COS7 lysate, 635/667 nm fluorescence, primary screen (AID 1116). To be noted: 635 nm fluorescence, higher = more signal.
Experiment [20] deals with Alpha-bungarotoxin (Bungarus multicinctus) (UniProt P60615). As to the kind of experiment: compounds binding labelled alpha-BTX control protein – biochemical, small-molecule microarray, Alexa647 label, 635/667 nm fluorescence, artefact control for SMM control protein annotation, profiling panel (AID 1117). To be noted: alpha-BTX-A647 binding fluorescence, higher = more signal.

Active and inactive are the calls of the source.

Chain of Alpha-bungarotoxin (Bungarus multicinctus) (P60615 whole entry, looked up): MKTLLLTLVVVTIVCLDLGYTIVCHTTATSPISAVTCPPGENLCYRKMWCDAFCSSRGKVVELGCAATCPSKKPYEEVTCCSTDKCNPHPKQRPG
Chain of Dickkopf-related protein 1 (Homo sapiens) (O94907 whole entry, looked up): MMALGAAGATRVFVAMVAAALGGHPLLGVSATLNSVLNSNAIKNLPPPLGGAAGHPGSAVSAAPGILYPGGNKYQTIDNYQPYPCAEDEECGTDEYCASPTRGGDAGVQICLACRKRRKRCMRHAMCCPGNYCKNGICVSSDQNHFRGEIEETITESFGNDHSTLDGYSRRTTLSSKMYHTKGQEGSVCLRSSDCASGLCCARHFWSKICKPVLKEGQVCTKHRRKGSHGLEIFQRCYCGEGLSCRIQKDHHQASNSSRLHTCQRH
Chain of Fibroblast growth factor 10 (Homo sapiens) (O15520 whole entry, looked up): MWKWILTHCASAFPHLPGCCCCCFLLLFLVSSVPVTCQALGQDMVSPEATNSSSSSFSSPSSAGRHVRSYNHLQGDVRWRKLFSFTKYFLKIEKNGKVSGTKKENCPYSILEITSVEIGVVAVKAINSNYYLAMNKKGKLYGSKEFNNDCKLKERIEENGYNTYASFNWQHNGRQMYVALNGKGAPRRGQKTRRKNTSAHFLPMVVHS
Chain of Left-right determination factor 2 (Homo sapiens) (O00292 whole entry, looked up): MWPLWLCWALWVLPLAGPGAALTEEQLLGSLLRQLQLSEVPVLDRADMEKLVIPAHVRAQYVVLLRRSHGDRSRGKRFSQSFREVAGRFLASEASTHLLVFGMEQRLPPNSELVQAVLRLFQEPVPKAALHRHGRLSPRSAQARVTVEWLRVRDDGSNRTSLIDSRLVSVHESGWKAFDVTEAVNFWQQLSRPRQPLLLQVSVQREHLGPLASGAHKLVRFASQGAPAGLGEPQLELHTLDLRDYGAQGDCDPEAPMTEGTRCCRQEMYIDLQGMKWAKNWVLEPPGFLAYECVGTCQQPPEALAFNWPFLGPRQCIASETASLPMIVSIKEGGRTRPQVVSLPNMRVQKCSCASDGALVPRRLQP
Chain of Epidermal growth factor receptor (Homo sapiens) (P00533 whole entry, looked up): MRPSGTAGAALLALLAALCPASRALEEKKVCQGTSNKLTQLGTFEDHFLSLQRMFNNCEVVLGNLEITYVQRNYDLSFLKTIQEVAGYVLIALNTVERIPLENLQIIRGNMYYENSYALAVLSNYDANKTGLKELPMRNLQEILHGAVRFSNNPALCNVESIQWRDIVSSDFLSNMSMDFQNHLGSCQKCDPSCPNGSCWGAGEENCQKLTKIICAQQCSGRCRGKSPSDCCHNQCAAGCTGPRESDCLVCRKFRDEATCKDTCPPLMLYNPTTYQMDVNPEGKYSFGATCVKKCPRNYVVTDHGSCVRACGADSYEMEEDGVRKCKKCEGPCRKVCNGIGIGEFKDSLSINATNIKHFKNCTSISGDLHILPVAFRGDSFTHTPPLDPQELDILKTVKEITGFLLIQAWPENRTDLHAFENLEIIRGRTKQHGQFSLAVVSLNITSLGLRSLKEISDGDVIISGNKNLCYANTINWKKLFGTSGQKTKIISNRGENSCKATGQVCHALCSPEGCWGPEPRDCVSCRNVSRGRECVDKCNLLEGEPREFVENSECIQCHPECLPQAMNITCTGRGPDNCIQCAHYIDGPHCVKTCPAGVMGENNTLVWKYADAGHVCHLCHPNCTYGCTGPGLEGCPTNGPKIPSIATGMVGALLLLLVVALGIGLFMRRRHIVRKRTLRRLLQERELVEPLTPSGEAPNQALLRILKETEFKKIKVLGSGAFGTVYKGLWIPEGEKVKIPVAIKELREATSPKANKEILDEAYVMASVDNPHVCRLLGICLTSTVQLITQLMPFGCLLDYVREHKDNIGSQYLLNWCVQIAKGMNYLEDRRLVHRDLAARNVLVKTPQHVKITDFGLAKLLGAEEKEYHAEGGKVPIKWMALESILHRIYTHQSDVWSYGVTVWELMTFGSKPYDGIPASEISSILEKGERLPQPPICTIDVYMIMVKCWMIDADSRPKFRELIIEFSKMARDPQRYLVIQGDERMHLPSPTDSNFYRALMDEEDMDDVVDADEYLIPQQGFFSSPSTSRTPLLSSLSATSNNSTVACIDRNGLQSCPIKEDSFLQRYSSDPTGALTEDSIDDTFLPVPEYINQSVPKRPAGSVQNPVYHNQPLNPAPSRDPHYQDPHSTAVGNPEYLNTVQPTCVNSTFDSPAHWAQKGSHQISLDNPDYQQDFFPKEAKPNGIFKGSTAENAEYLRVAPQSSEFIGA
Chain of Follistatin-related protein 3 (Homo sapiens) (O95633 whole entry, looked up): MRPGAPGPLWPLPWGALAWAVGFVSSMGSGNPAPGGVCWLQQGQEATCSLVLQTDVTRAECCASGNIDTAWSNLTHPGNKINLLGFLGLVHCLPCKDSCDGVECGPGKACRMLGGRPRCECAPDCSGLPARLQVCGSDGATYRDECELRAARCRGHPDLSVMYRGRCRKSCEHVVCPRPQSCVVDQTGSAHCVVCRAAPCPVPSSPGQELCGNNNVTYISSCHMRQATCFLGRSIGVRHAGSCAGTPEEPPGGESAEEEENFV
Chain of Torsin-1A-interacting protein 1 (Homo sapiens) (Q5JTV8 whole entry, looked up): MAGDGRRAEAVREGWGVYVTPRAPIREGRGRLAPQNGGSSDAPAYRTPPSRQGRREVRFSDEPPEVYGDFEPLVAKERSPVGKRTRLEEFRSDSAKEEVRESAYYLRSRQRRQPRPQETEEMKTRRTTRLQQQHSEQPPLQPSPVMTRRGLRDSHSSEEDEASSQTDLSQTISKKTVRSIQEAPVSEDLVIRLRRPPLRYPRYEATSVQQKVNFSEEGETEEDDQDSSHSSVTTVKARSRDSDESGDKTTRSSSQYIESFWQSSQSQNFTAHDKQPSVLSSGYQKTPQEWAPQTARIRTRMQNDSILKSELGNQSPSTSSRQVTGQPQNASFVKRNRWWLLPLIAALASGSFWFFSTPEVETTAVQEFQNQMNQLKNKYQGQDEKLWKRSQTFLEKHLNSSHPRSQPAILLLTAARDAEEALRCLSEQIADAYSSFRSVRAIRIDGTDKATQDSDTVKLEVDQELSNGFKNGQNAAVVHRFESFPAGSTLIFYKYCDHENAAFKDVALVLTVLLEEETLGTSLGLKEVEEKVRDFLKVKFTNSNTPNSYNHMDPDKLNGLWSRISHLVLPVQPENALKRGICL

`CO[C@H]1COC(=O)[C@H](CCSC)NC(=O)CC=C[C@@H](C)COC(=O)[C@@H](OCc2ccccc2)C=C[C@@H]1C`: the composite z-score in experiment [1] was 0.979; in experiment [2], 0.981; in experiment [3], -1.41; in experiment [5], 0.485; in [6] it was 0.743; in experiment [7] it was 0.574. Besides, the composite z-score in experiment [8] is 1.15; in experiment [9], 2; in [10], 0.397; in [11], -0.457; in experiment [13], 1.23; in experiment [14] it was -0.86. For the same molecule, the composite z-score in [15] was -1.6; in [16] it was -0.182; in [17] it was -0.1; in experiment [18], -0.541; in experiment [19], -0.0258; in experiment [20] it was -0.414. Moreover, the z-score was -0.342 (inactive) in experiment [4] and -0.704 in [12].

As to `COc1cccc([C@H]2N[C@H](C(=O)O)CC[C@@H]2C)c1`, the composite z-score in experiment [1] is -0.406; in experiment [2], -0.251; in experiment [3] it was -0.136; in experiment [5], -0.401; in experiment [6], 0.0602; in [7], 0.194. The composite z-score is 0.0151 in [8]; 0.0655 in experiment [9]; 0.282 in [10]; 0.0991 in [11]; 0.0589 in experiment [13]; 0.0938 in [14]. The composite z-score in experiment [15] is 0.334; in experiment [16], -0.131; in experiment [17] it was -0.458; in experiment [18], -0.339; in experiment [19], 0.0026; in [20], 0.396. The z-score in experiment [4] was -1.94 (inactive); in experiment [12], 0.53.

In the case of `COCCOC(=O)N1C(=O)[C@@]2(c3cc(C#CCCO)ccc31)[C@H](C(=O)N1CCCCCCC1)[C@H]1C(=O)O[C@H](c3ccccc3)[C@H](c3ccccc3)N1[C@@H]2c1ccc(O)cc1`, the composite z-score in [1] stood at 1.46; in experiment [2] it was 1.53; in experiment [3] it was 1.19; in experiment [5], 0.494; in experiment [6], 1.28; in experiment [7] it was 0.292. The composite z-score in experiment [8] came to 1.3; in [9] it was 0.4; in experiment [10], 1.27; in [11], 1.02; in [13] it was 0.383; in [14], 2.14. For the same molecule, the composite z-score in experiment [15] worked out at 0.719; in experiment [16], 0.0775; in experiment [17], 0.814; in [18] it was 0.916; in experiment [19], 2.56; in experiment [20], 1.45. In addition, the z-score in [4] was -1.15 (inactive); in experiment [12] it was -1.18.

For `COC(=O)[C@@]1(Cc2ccc(OC)cc2)[C@H]2c3cc(C(=O)N(C)C)n(CCc4ccc(OC)c(Br)c4)c3C[C@H]2CN1C(=O)c1ccccc1`, the composite z-score in [1] was 0.843; in experiment [2], 1.98; in [3], 1.47; in experiment [5] it was 0.77; in experiment [6] it was 1.02; in experiment [7], -0.405. Besides, the composite z-score in experiment [8] was 1.04; in experiment [9], -0.884; in experiment [10], 0.463; in [11] it was 1.33; in experiment [13], -0.239; in experiment [14], 2.23. Further, the composite z-score in experiment [15] turned out to be 1.54; in experiment [16] it was 0.36; in experiment [17], 2.03; in [18], 1.19; in experiment [19], 1.73; in experiment [20], 1.98. The z-score was -1.13 (inactive) in [4] and -2.54 in experiment [12].

In the case of `C[N+](C)(C)CCCCNC(=O)[C@H]1C[C@H]2C(=O)NCC(=O)N2[C@H]1c1cccc(OCCO)c1`, the composite z-score in experiment [1] was 1.59; in experiment [2] it was 0.0166; in experiment [3], -0.335; in experiment [5] it was 1.45; in [6], 1.29; in experiment [7], 1.09. For the same molecule, the composite z-score in experiment [8] is 1.49; in experiment [9], 1.84; in experiment [10] it was 0.747; in [11], 0.296; in experiment [13], 1.17; in [14], -1.68. Besides, the composite z-score in [15] was -1.96; in [16] it was 0.0618; in experiment [17], 0.147; in experiment [18], -0.178; in [19], 0.724; in experiment [20], 0.804. The results for the z-score in experiment [4] and in experiment [12] were 0.589 (inactive) and -0.651, respectively.

The values are drawn from PubChem BioAssay.
